This is an account of results in patent US20260200999, “SYNTHETIC TRANSCRIPTION FACTORS” (ETH ZURICH, published 2026).

The target of assay [1] is T1, MTERF1 73-399::RelA 430-551 (Homo sapiens, UniProt Q99551 SEQ:1-327).
T1 chain: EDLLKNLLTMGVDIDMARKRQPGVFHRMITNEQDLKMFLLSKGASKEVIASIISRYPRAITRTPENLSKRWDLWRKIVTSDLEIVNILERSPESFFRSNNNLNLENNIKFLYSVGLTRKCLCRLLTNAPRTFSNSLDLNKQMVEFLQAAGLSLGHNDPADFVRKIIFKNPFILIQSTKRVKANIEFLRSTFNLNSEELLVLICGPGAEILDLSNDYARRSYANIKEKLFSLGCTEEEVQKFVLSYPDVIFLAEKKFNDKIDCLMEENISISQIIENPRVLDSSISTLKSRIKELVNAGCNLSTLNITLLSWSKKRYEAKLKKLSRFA
Briefly: cell_activity; HEK293 reporter; reduced but not abolished. Particulars: tags: RelA 430-551 TAD fusion; dsDNA, one strand shown.

For assay [2], the target named is T2, MTERF1 104-399::RelA 430-551 (Homo sapiens, UniProt Q99551 SEQ:1-296).
T2 chain: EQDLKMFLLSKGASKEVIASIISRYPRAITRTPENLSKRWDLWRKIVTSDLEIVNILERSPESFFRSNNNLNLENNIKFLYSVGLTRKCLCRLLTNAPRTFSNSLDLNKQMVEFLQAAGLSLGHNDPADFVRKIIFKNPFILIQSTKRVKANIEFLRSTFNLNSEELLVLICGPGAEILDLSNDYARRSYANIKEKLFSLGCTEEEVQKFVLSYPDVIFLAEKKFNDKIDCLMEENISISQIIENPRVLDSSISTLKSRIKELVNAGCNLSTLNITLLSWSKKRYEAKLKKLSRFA
The description is as above. The conditions noted are these: tags: RelA 430-551 TAD fusion; dsDNA, one strand shown.

For “TAAGATGGCAGAGCCCGGTAATTAAGATGGCAGAGCCCGGTAATTAAGATGGCAGAGCCCGGTAATTAAGATGGCAGAGCCCGGTAATTAAGATGGCAGAGCCCGGTAAT”, the binding signal in assay [1] and in assay [2] was approximately 1.5 fold less than MTF in each case.
